Among the data in PubChem BioAssay (EPA / NIEHS) are outcome and AC50 values, retold here.

Assay [1] can be described thus: APR_HepG2_CellCycleArrest_1hr: Apredica 1-hour HepG2 Assay for Cell Cycle Arrest (AID 2282666). The note with it: high-content imaging, actives raise or lower the signal. The essentials: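 Cell cycle arrest scored from nuclear DNA content (Hoechst 33342) using high-content imaging of fixed HepG2 cells after 1 h treatment across 0.39–200 uM, in duplicate. Gain or loss fitted relative to 0.5% DMSO.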

A short description of assay [2]: APR_HepG2_CellLoss_1hr: Apredica 1-hour HepG2 Assay for Cell Loss (AID 2282668).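 Also: curves fitted both ways against DMSO so gain or loss of cells counts.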 Particulars: high-content imaging. The essentials: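 Cell number comes from high-content imaging of Hoechst-labelled nuclei in fixed HepG2 cells. Cells were exposed for 1 h to ten concentrations from 0.39 to 200 uM in 0.5% DMSO. Gain or loss was fitted against DMSO controls.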
A short description of assay [3]: APR_HepG2_MicrotubuleCSK_1hr: Apredica 1-hour HepG2 Assay for Microtubule CSK Stabilty (AID 2282669). The note with it: HepG2 microtubule cytoskeleton imaging, actives raise or lower the signal. Put shortly: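 Alpha-tubulin immunofluorescence, imaged by automated high-content microscopy with Hoechst nuclear segmentation, measured cytoskeletal change after 1 h dosing of HepG2 at 0.39–200 uM in 0.5% DMSO. Activity fitted in both directions relative to DMSO.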

Assay [4] is described as follows: APR_HepG2_MitoMembPot_1hr: Apredica 1-hour HepG2 Assay for Mitochondrial Membrane Potential (AID 2282675). The note with it: imaging, actives raise or lower the signal. The essentials:
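Mitochondrial membrane potential read as MitoTracker Red CMXRos intensity by automated imaging of fixed HepG2 cells. Dye at 250 nM for 30 min pre-fixation; compounds 0.39 to 200 uM for 1 hour, duplicate wells, 0.5% DMSO.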

Assay [5] is described as follows: APR_HepG2_CellCycleArrest_24hr: Apredica 24-hour HepG2 Assay for Cell Cycle Arrest (AID 2282905).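 Also: cell cycle arrest scored as ratio of 2N to 4N nuclear DNA content.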 The note with it: imaging, actives raise or lower the signal. The essentials: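 Step one: dose HepG2 with test compounds, 0.39–200 uM, 0.5% DMSO, 24 hr. Step two: fix, permeabilize, stain nuclei with Hoechst 33342. Step three: image six fields per well at 20x, quantify DNA content, fit bidirectionally relative to DMSO.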

Assay [6] is described as follows: APR_HepG2_StressKinase_1hr: Apredica 1-hour HepG2 Assay for Stress Kinase (AID 2282906). Particulars: HepG2 stress kinase (phospho-c-Jun) imaging, actives raise or lower the signal. Put shortly: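 High-content imaging of phospho-c-Jun immunostaining (with Hoechst nuclear identification) after a 1 h exposure of HepG2 cells to 10 concentrations from 0.39 to 200 uM, final DMSO 0.5%. Fitted bidirectionally against DMSO.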

The nature of assay [7]: APR_HepG2_NuclearSize_24hr: Apredica 24-hour HepG2 Assay for Nuclear Size (AID 2282907). The note with it: high-content imaging, actives raise or lower the signal. The essentials: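 After fixation and permeabilization, 24-hr-treated HepG2 cells were stained with Hoechst 33342 and imaged on an ArrayScan (20x). Doses spanned 0.39–200 uM in duplicate. Nuclear diameter changes in either direction were fitted relative to 0.5% DMSO controls.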

Assay [8] is described as follows: APR_HepG2_CellLoss_24hr: Apredica 24-hour HepG2 Assay for Cell Loss (AID 2282908).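 As to AC50: fit in both directions so a hit may be cell loss or gain.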 The note with it: high-content imaging. The essentials:
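Duplicate wells received compound at ten concentrations (0.39–200 uM; final DMSO 0.5% v/v). After fixation with formaldehyde, nuclei stained with Hoechst 33342 were imaged at 20x. Loss or gain of cell count was fitted relative to DMSO controls.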

Assay [9] in a line: APR_HepG2_MicrotubuleCSK_24hr: Apredica 24-hour HepG2 Assay for Microtubule CSK Stabilty (AID 2282909). Particulars: HepG2 microtubule cytoskeleton imaging, actives raise or lower the signal. Put shortly:
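Microtubule stability is scored from tubulin immunofluorescence in fixed HepG2 cells imaged at 20x. Cells receive ten compound concentrations up to 200 uM for 24 h; taxol and DMSO serve as positive and negative controls.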

Assay [10] can be described thus: APR_HepG2_MitoticArrest_24hr: Apredica 24-hour HepG2 Assay for Mitotic Arrest (AID 2282910). The note with it: high-content imaging, actives raise or lower the signal. Put shortly:
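HepG2, 24 hr dosing, 0.39–200 uM, 0.5% DMSO final. Formaldehyde-fixed, Triton-permeabilised, anti-phospho-histone H3 plus Hoechst. ArrayScan imaging at 20x; bidirectional fit vs DMSO baseline.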

Assay [11] is described as follows: APR_HepG2_MitoMembPot_24hr: Apredica 24-hour HepG2 Assay for Mitochondrial Membrane Potential (AID 2282911). The note with it: imaging, actives raise or lower the signal. Put shortly: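 Mitochondrial membrane potential imaged via MitoTracker Red CMXRos (250 nM, 30 min pre-fixation) in fixed HepG2 cells with Hoechst nuclear identification. Ten concentrations 0.39–200 uM, 24 h treatment, 0.5% DMSO; CCCP as positive control.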

Assay [12] can be described thus: APR_HepG2_MitoMass_24hr: Apredica 24-hour HepG2 Assay for Mitochondrial Mass (AID 2282912). The note with it: high-content imaging, actives raise or lower the signal. Put shortly: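 Readout: fluorescence of MitoTracker Red CMXRos (250 nM, added 30 min pre-fixation) in fixed HepG2 cells imaged by HCS. Exposure lasted 24 hr at 0.39–200 uM; increases and decreases were both fitted relative to DMSO.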

Assay [13] in a line: APR_HepG2_CellCycleArrest_72hr: Apredica 72-hour HepG2 Assay for Cell Cycle Arrest (AID 2282914). Particulars: high-content imaging, actives raise or lower the signal. The essentials:
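Read-out: nuclear DNA content from Hoechst 33342 high-content imaging (20x, six fields/well) after 3.7% formaldehyde fixation, fitted bidirectionally against DMSO. Treatment was 72 h in HepG2, ten concentrations 0.39–200 uM, duplicate, 0.5% DMSO.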

Assay [14] can be described thus: APR_HepG2_CellLoss_72hr: Apredica 72-hour HepG2 Assay for Cell Loss (AID 2282915). Particulars: high-content imaging. Put shortly: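 HepG2 cells exposed 72 h to compound at 0.39–200 uM (10 concentrations, duplicate) in 0.5% DMSO. Fixed with 3.7% formaldehyde and Hoechst 33342-stained. Imaged at 20x; nuclear count gives cell number, fitted bidirectionally versus DMSO.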

Assay [15] is described as follows: APR_HepG2_p53Act_24hr: Apredica 24-hour HepG2 Assay for p53 Activation (AID 2282913).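 Also: p53 protein immunofluorescence averaged per cell in HepG2 with Hoechst nuclei.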 Particulars: high-content imaging, actives raise or lower the signal. Put shortly:
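Fluorescence imaging of formaldehyde-fixed HepG2 cells labelled for p53 and with Hoechst, 24 h after dosing (0.39–200 uM, duplicate wells, 0.5% v/v DMSO). Signal fitted in both directions relative to DMSO.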

The nature of assay [16]: APR_HepG2_p53Act_1hr: Apredica 1-hour HepG2 Assay for p53 Activation (AID 2282671). The note with it: high-content imaging, actives raise or lower the signal. The essentials:
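After 1 h exposure (0.39–200 uM, 0.5% DMSO final, duplicates), fixed HepG2 cells were labelled with anti-p53 antibody plus Hoechst nuclear stain. Fluorescence quantified by automated 20x imaging; changes fitted in both directions against DMSO.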

Assay [17] can be described thus: APR_HepG2_NuclearSize_1hr: Apredica 1-hour HepG2 Assay for Nuclear Size (AID 2282670). The note with it: high-content imaging, actives raise or lower the signal. Put shortly: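 Nuclear size measured by high-content imaging of Hoechst 33342 nuclear stain after formaldehyde fixation; human HepG2 line exposed 1 hr to compounds at 0.39–200 uM in 0.5% DMSO, with bidirectional curve fitting relative to DMSO.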

A short description of assay [18]: APR_HepG2_MitoticArrest_1hr: Apredica 1-hour HepG2 Assay for Mitotic Arrest (AID 2282672). The note with it: high-content imaging, actives raise or lower the signal. The essentials:
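Ten-point concentration series (0.39 to 200 uM, duplicates, 0.5% v/v DMSO) applied to human HepG2 liver cells for 1 hr. High-content imaging of phospho-histone H3 and Hoechst-stained nuclei after fixation and permeabilization; DMSO-normalised bidirectional fit.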

The nature of assay [19]: APR_HepG2_P-H2AX_1hr: Apredica 1-hour HepG2 Assay for H2AX Phosphorylation (AID 2282673). Particulars: high-content imaging, actives raise or lower the signal. Put shortly:
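Phospho-H2A.x immunofluorescence (1:200, FITC secondary) plus Hoechst nuclear stain, quantified by high-content imaging in HepG2 after 1 hr compound exposure. Ten concentrations, 0.39 to 200 uM, in duplicate with 0.5% DMSO; fit both directions against DMSO.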

A short description of assay [20]: APR_HepG2_MitoMass_1hr: Apredica 1-hour HepG2 Assay for Mitochondrial Mass (AID 2282674). Particulars: high-content imaging, actives raise or lower the signal. Put shortly:
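Mitochondrial mass is taken from MitoTracker Red CMXRos (250 nM, 30 min, pre-fixation) fluorescence imaged at 20x in HepG2 cells. Exposure lasted 1 hr across ten concentrations, 0.39 to 200 uM, 0.5% DMSO; DMSO baseline, bidirectional fitting.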

Structures are written as SMILES. Active and inactive are the calls of the source. The calls were made as follows: active = hit-call score of the fitted dose curve at least 0.9, where 1 is the maximum; inactive = score below 0.9.

As a reminder, the AC50 is the concentration giving half of the maximal activity seen. For `CCc1cccc(CC)c1N(COC)C(=O)CCl`, the result in [1], in [2], in [3], in [4], in [6] and in [7] was inactive. The outcome in [11], in assay [12] and in assay [13] was inactive. For the same compound, the AC50 was 60.9 µM (active) in [5]; 92.5 µM (active) in assay [8]; 55.7 µM (active) in assay [9]; 62.4 µM (active) in assay [10]; 17.2 µM (active) in assay [14].

Consider `Nc1nc(N)nc(NC2CC2)n1`, for which the outcome in assay [1], in assay [2], in assay [3], in assay [4], in assay [5] and in assay [6] was inactive. Besides, the compound was classed as inactive in assay [7], in assay [8], in [9], in [10], in assay [11] and in [12]. For the same compound, the compound was called inactive in [15], in [13] and in assay [14].

Take `CNC(=O)Oc1cccc2c1OC(C)(C)O2`: the result in [1], in assay [2], in assay [3], in assay [16], in assay [4] and in assay [6] was inactive. For the same compound, the compound was called inactive in assay [7], in [9], in [10], in assay [11], in assay [12] and in assay [15]. The compound was classed as inactive in assay [13]. In addition, the AC50 in [5] is 127 µM (active); in [8] it was 83.8 µM (active); in [14], 86.6 µM (active).

Consider `CN(C)NC(=O)CCC(=O)O`, for which the call in assay [1], in assay [2], in assay [3], in assay [17], in assay [16] and in [18] was inactive. In addition, the compound was classed as inactive in [19], in assay [4], in [5], in assay [6], in assay [7] and in [8]. The compound was classed as inactive in assay [9], in assay [10], in [11], in [12], in assay [15] and in [13]. For the same compound, the call in [14] was inactive.

In the case of `Cc1ccn2nc(S(=O)(=O)Nc3c(F)cccc3F)nc2n1`, the result in [1], in assay [2], in assay [3], in assay [19], in assay [4] and in [5] was inactive. Further, the compound was called inactive in assay [6], in assay [7], in assay [8], in [9], in assay [10] and in [11]. The outcome in assay [12], in assay [13] and in assay [14] was inactive.

As to `CC(=NC#N)N(C)Cc1ccc(Cl)nc1`, the outcome in assay [1], in assay [2], in assay [17], in assay [16], in assay [18] and in [20] was inactive. The compound was classed as inactive in assay [4], in [5], in assay [6], in [7], in assay [8] and in [9]. Also, the compound was classed as inactive in assay [10], in assay [11], in assay [12], in [15], in assay [13] and in assay [14].

For the compound `C=C(C)[C@H]1Cc2c(ccc3c2O[C@@H]2COc4cc(OC)c(OC)cc4[C@@H]2C3=O)O1`, the call in assay [1], in [2], in assay [18], in assay [19], in assay [4] and in assay [6] was inactive. The compound was classed as inactive in [7], in [9], in assay [10] and in [12]. Also, the AC50 in assay [3] is 4.74 µM (active); in [5], 0.0391 µM (active); in assay [8], 15.7 µM (active); in assay [11], 0.295 µM (active); in assay [13], 0.283 µM (active); in assay [14] it was 12.8 µM (active).

`CCOP(=S)(Oc1cnc(C(C)(C)C)nc1)OC(C)C` (stereo not given): the compound was called inactive in assay [1], in assay [2], in assay [3], in assay [19], in [20] and in assay [4]. Besides, the compound was classed as inactive in assay [6], in [7], in assay [8], in assay [9], in assay [10] and in assay [11]. Besides, the result in assay [12] and in [15] was inactive. Also, the AC50 is 152 µM (active) in assay [5], 113 µM (active) in assay [13] and 82.7 µM (active) in assay [14].
